# Bioassay records: PubChem, National Center for Advancing Translational Sciences (NCATS)
# RXFP1 antagonist = antagonists of human relaxin receptor RXFP1. Q9HBX9. HEK293-RXFP1, relaxin-stimulated cAMP HTRF, 30 min; hits give low values. activity change, negative = inhibition, % at 57.5 µM. 350,000 compounds, 0.59% hits. AID 1259400;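 active means activity change of -60% or lower, but not beyond a set lower limit; inconclusive means change between -60% and -40%, or beyond the set limit; inactive means change above -40%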
# Target sequence (Q9HBX9 whole entry, looked up): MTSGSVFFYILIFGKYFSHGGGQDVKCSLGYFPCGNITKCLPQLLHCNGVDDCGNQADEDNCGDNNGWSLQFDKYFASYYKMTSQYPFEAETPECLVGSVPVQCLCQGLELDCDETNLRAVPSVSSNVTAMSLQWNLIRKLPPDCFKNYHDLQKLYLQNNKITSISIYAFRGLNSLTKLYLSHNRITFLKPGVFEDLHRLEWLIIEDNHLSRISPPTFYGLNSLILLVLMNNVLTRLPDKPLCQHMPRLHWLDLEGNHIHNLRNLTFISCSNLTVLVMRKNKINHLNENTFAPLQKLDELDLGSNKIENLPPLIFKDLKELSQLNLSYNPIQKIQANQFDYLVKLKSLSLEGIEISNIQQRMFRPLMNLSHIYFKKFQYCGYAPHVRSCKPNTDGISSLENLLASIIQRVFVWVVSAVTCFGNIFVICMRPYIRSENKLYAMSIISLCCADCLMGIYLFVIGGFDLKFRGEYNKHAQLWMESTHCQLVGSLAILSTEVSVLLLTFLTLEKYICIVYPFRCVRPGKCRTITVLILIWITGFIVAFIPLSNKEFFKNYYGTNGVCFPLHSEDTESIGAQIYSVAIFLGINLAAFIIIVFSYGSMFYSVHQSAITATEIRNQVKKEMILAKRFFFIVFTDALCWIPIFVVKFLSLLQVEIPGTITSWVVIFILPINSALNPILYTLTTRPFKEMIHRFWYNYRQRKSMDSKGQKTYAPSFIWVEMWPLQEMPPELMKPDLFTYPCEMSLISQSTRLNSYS
# RXFP1 ag = RXFP1 (human) receptor agonism | Q9HBX9 | Potency, µM (top dose mostly 57.5 µM), most hits filed as activators | 370,000 compounds, 0.3% hits | HEK293T-RXFP1 cAMP TR-FRET, 30 min; response scale: percent of porcine relaxin response, buffer zero; active means well fitted activation curve with a large enough effect; inconclusive means small, poorly fitted or top-dose-only effect; further: nearly all actives have a fitted effect of over 60% in size
#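 HEK293 cells stably expressing RXFP1, treated 30 min at 37C with compounds plus PDE4 inhibitor Ro 20174; cAMP measured by HTRF TR-FRET. Normalized to buffer and 29 nM porcine relaxin; EC50 by Hill fit.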
# gsp ag = activates gsp, the McCune-Albright syndrome mutation. gsp mutant cells, cAMP HTRF, 30 min. Potency, µM (top dose mostly 76.9 µM), actives largely listed as activators. 340,000 compounds, 0.13% hits. AID 624287; active means well fitted activation curve with a large enough effect; inconclusive means small, poorly fitted or top-dose-only effect, or another doubt; inactive means no such curve, though single readings can be large or run the other way; cell line not stated here;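 further: phosphodiesterase inhibitor Ro 20-1724 added with compounds to block cAMP breakdown; nearly all actives have a fitted effect of over 60% in size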
#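 Cells in DMEM/10% FBS with G418 were pretreated with compounds in DMSO plus […] (300 uM stock) for 30 min at 37C. cAMP was measured by HTRF (cAMP-d2 plus anti-cAMP antibody-K) after 30 min at room temperature.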
# gsp antag = antagonists of gsp mutant (McCune-Albright syndrome) | gsp-mutant cells, cAMP HTRF, 30 min | 340,000 compounds, 0.4% hits | Potency, µM (titrated, usually from 76.9 µM), hits mostly inhibitors; calls by dose curve; cell line not stated here;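 further: intracellular cAMP measured with PDE inhibitor Ro 20-1724 present during compound exposure; nearly all actives have a fitted effect of over 65% in size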
#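 HTRF cAMP measurement after 30 min RT detection following 30 min, 37C compound treatment alongside […] (added as 300 uM solution) in G418-selected cells seeded at 2000/well and grown 16–24 h.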
# A number is an active result; 0 = inactive; ? = inconclusive; - = no result shown; ! = a repeat was not active; [ ] = another dose, or the depositor's remark. Most compounds without a hit are left out; they make up all but 0.9% or so of the library.
SMILES,RXFP1 antagonist,RXFP1 ag,gsp ag,gsp antag
N#Cc1c(-c2ccccc2)nc(SCC(=O)NC2CCCCC2)[nH]c1=O,0,22µM,?,0
COC(=O)c1c(NC(=O)C(C)(C)C)sc2c1CCN(Cc1ccccc1)C2,-68,0,0,0
Cn1c(=O)c2c(nc(N3CCOCC3)n2Cc2cccc(Br)c2)n(C)c1=O,0,0,-,-
CCc1cc2cc3c(cc2nc1SCC(=O)Nc1c[nH]c(=O)[nH]c1=O)OCO3,0,?,0,0
C=CCNC(=S)Nc1sc2c(c1C(=O)OCC)CC(C(C)C)OC2 (centres undefined),-96,0,?,0
Cc1cc(S(=O)(=O)N2CCN(c3ccccn3)CC2)ccc1F,0,0,?,0
CCC1CCCCN1S(=O)(=O)c1ccc(NC(=O)c2cc(=O)c3c(C)cc(C)cc3o2)cc1 (centres undefined),0,0,-,-
N#Cc1c(N)nc2c3c(sc(=N)c2c1N)NC(=O)CC3c1ccccc1 (centres undefined),0,28µM,0,0
CN(c1ccccc1)c1nc(N)c([N+](=O)[O-])c(Nc2ccccc2)n1,0,0,0,0
O=C(CSc1ccc(-c2ccco2)nn1)NCc1ccccc1Cl,-,0,11µM,0
CCOc1ccccc1NC(=O)c1nc(S(=O)(=O)Cc2cccc(C)c2)ncc1Cl,0,0,?,0
COc1cc(C2c3cc4c(cc3OC(N3CCCCC3)C2C)OCO4)cc(OC)c1O (centres undefined),0,-,?,0
Cc1c(F)cc2c(=O)c(C(=O)O)cn3c2c1CCC3C (centres undefined),0,-,-,-
Cc1cccc(CS(=O)(=O)c2ncc(Cl)c(C(=O)Nc3nnc(C(C)C)s3)n2)c1,?,0,0[15.4 µM],20µM
Cc1ccc(-c2cc(C(=O)NCc3cnn(C)c3)c3cc(Br)ccc3n2)cc1,0,22µM!,0[15.4 µM],?
CSc1ncc(Cl)c(C(=O)Nc2nnc(SC/C=C/c3ccccc3)s2)n1,0,0,?,35µM
CCC(=O)N1CCN(c2ccccc2NC(=O)c2ccc(-c3cccc([N+](=O)[O-])c3)o2)CC1,0,0,0[15.4 µM],5.6µM
CCOC(=O)/C(=N\Nc1ccccc1Cl)N1CC(C)OC(C)C1 (centres undefined),-67,0,0,0
COc1ccc(N(C)C(=O)c2cc3c(s2)-c2ccccc2OC3)cc1,-64,0,-,-
CC(=O)c1ccc(N2CCN(c3ccc(C(N)=O)cc3[N+](=O)[O-])CC2)cc1,0,0,0,32µM
CCc1cccc(NC(=O)c2cccc3c2C(=O)N(CC2CCCO2)C3)c1 (centres undefined),0,0,0,35µM
O=Cc1cc(Cl)ccc1OCCN1CCC(Cc2ccccc2)CC1,-109,0,0,0
COC(=O)c1c(NC(C)=O)sc2c1CCN(Cc1ccccc1)C2,0,0,?,0
Cc1cc(SCC(=O)Nc2ccccc2)nc(C)n1,0,0,0,0[15.4 µM]
CN(C(=O)CCN1C(=O)/C(=C/c2ccc(F)cc2)SC1=S)C1CCS(=O)(=O)C1 (centres undefined),0,-,0,-
SMILES,RXFP1 antagonist,RXFP1 ag,gsp ag,gsp antag
CCc1ccc(CN(Cc2ccco2)C(=O)COc2ccccc2Cl)cc1,-61,0,-,-
CCC(C(=O)OCCN1CCOC(c2ccccc2)C1C)c1ccccc1 (centres undefined),0,-,-,-
CC(C)c1nnc(NC(=O)c2nc(S(=O)(=O)Cc3ccccc3F)ncc2Cl)s1,0,0,0,?
Cc1ccc(C)c(NC(=O)c2ccc3c(c2)N(Cc2ccc(F)cc2)C(=O)CS3=O)c1 (centres undefined),-,0,0,0
COC(=O)c1c(C)nsc1NC(=O)Oc1ccccc1,0,0,4.5µM,0
CCOc1ccc(Cn2nnc(C(=O)NCc3ccc(OC)cc3)c2N)cc1,-,32µM,0,0
O=C(NCC(c1ccco1)N1CCc2ccccc21)C(=O)Nc1ccccc1F (centres undefined),0,0,0,0
CCn1c(=S)[nH]c2scc(-c3cccs3)c2c1=O,0,16µM,?,0
O=C(NCc1cccc(F)c1)c1ccc(CS(=O)c2ccccc2Cl)o1 (centres undefined),0,0,-,-
CCOCC(=O)Nc1nc2ccc(OCC)cc2s1,0,0,0,0
O=C(c1ccc(F)cc1)N1c2nc(-c3ccco3)nn2C2(CCCCC2)[C@@H]2CCCC[C@@H]21,-71,0,-,-
O=C1C=CC(=O)N1c1ccc2c(c1)C(NC(=O)C(F)(F)F)c1ccccc1-2 (centres undefined),-97,-,0,0
Cc1ccc(Cn2c(=O)n(Cc3ccc(Cl)cc3)c(=O)c3cccnc32)cc1,-,0,-,-
CCOc1ccccc1NC(=O)COC(=O)C(CC)c1ccccc1 (centres undefined),0,0,0,10µM
